Measurements taken from PubChem BioAssay AID1159580 (chemical genetic matrix, 2015).
Values joined by “and” are separate entries in the source; they are usually repeats but may differ in a detail not shown here. Equal values may be shown once. Hit rate of the full screen: of about 5,500 compounds, about 2,000 (36%) were called active. Another 18% or so got no clear call; they are omitted. Rule as the data show it: active = normalized growth mostly below about 0.91 (no sharp cut-off); inconclusive = no clear call, values can overlap the other calls; inactive = mostly above about 0.92. Some of the results follow.

Assay: chemical genetic growth profiling, strain panel (AID 1159580);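 also: tested at 20 µM; growth read once vehicle control cultures reached saturation at 30 °C; 1 = growth at the plate median or of vehicle wells; lower values mean less growth of the strain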
Details: growth OD
[1] = S. cerevisiae deletion strains, locus YBR229C, strain ROT2, stronger effect = lower value
[2] = S. cerevisiae deletion strains, locus YDL101C, strain DUN1, stronger effect = lower value
[3] = S. cerevisiae deletion strains, locus YDR150W, strain NUM1, stronger effect = lower value
[4] = S. cerevisiae deletion strains, locus YEL061C, strain CIN8, stronger effect = lower value
[5] = S. cerevisiae deletion strains, locus YGR229C, strain SMI1, stronger effect = lower value
[6] = S. cerevisiae deletion strains, locus YHR030C, strain SLT2, stronger effect = lower value
[7] = S. cerevisiae deletion strains, locus YJR043C, strain POL32, stronger effect = lower value
[8] = S. cerevisiae deletion strains, locus YLR039C, strain RIC1, stronger effect = lower value
[9] = S. cerevisiae deletion strains, locus YLR262C, strain YPT6, stronger effect = lower value
[10] = S. cerevisiae deletion strains, locus YMR263W, strain SAP30, stronger effect = lower value
[11] = S. cerevisiae deletion strains, locus YMR307W, strain GAS1, stronger effect = lower value
[12] = S. cerevisiae deletion strains, locus YPL055C, strain LGE1, stronger effect = lower value
[13] = S. cerevisiae deletion strains, locus YPL241C, strain CIN2, stronger effect = lower value
[14] = S. cerevisiae strains, strain wild type, stronger effect = lower value

Measured: normalized growth

CNc1ccccc1C(=O)O
active: S. cerevisiae deletion strains, locus YLR113W, strain HOG1, stronger effect = lower value 0.78 | S. cerevisiae deletion strains, locus YNL183C, strain NPR1, stronger effect = lower value 0.822
1.05 (inactive) and 0.875 (active): S. cerevisiae deletion strains, locus YJL095W, strain BCK1, stronger effect = lower value
inactive: S. cerevisiae deletion strains, locus YBR021W, strain FUR4, stronger effect = lower value 0.955 | [1] 1 | S. cerevisiae deletion strains, locus YCL029C, strain bik1, stronger effect = lower value 1.01 | S. cerevisiae deletion strains, locus YDL035C, strain GPR1, stronger effect = lower value 1.02 | S. cerevisiae deletion strains, locus YDL074C, strain BRE1, stronger effect = lower value 1.03 | [2] 1.02 | S. cerevisiae deletion strains, locus YDL185W, strain tfp1, stronger effect = lower value 1 | S. cerevisiae deletion strains, locus YDL192W, strain arf1, stronger effect = lower value 0.996 | S. cerevisiae deletion strains, locus YDR101C, strain arx1, stronger effect = lower value 1 | [3] 0.997 | S. cerevisiae deletion strains, locus YDR162C, strain NBP2, stronger effect = lower value 1.05 | S. cerevisiae deletion strains, locus YDR318W, strain mcm21, stronger effect = lower value 0.998 | S. cerevisiae deletion strains, locus YDR388W, stronger effect = lower value 1 | S. cerevisiae deletion strains, locus YDR502C, strain sam2, stronger effect = lower value 1.02 | [4] 1 | S. cerevisiae deletion strains, locus YER110C, stronger effect = lower value 1.02 | S. cerevisiae deletion strains, locus YER155C, strain BEM2, stronger effect = lower value 0.973 | S. cerevisiae deletion strains, locus YER167W, strain BCK2, stronger effect = lower value 1 | S. cerevisiae deletion strains, locus YGL078C, strain dbp3, stronger effect = lower value 0.981 | S. cerevisiae deletion strains, locus YGL086W, strain mad1, stronger effect = lower value 0.989 | S. cerevisiae deletion strains, locus YGL248W, strain PDE1, stronger effect = lower value 1.03 | S. cerevisiae deletion strains, locus YGR135W, strain pre9, stronger effect = lower value 1 | [5] 1 | S. cerevisiae deletion strains, locus YGR252W, strain gcn5, stronger effect = lower value 1.02 | [6] 1.01 and 0.862 | S. cerevisiae deletion strains, locus YHR079C, strain IRE1 (second series), stronger effect = lower value 0.986 | S. cerevisiae deletion strains, locus YHR079C, strain IRE1, stronger effect = lower value 0.873 | S. cerevisiae deletion strains, locus YHR094C, strain hxt1, stronger effect = lower value 1 | S. cerevisiae deletion strains, locus YHR129C, strain ARP1, stronger effect = lower value 1.01 | S. cerevisiae deletion strains, locus YHR200W, strain rpn10, stronger effect = lower value 1.01 | S. cerevisiae deletion strains, locus YIL066C, strain RNR3, stronger effect = lower value 1.04 | S. cerevisiae deletion strains, locus YIL073C, strain SPO22, stronger effect = lower value 1.09 | S. cerevisiae deletion strains, locus YIL125W, strain kgd1, stronger effect = lower value 0.969 | S. cerevisiae deletion strains, locus YIR030C, strain dcg1, stronger effect = lower value 1.01 | S. cerevisiae deletion strains, locus YJL134W, strain LCB3, stronger effect = lower value 1 | S. cerevisiae deletion strains, locus YJL168C, strain set2, stronger effect = lower value 0.996 | S. cerevisiae deletion strains, locus YJL187C, strain SWE1 (second series), stronger effect = lower value 1.02 | [7] 1.01 | S. cerevisiae deletion strains, locus YJR066W, strain TOR1, stronger effect = lower value 0.842 | S. cerevisiae deletion strains, locus YKL009W, strain mrt4, stronger effect = lower value 0.972 | S. cerevisiae deletion strains, locus YKL068W, stronger effect = lower value 0.967 | S. cerevisiae deletion strains, locus YKL085W, strain MDH1 (second series), stronger effect = lower value 0.985 | S. cerevisiae deletion strains, locus YKL085W, strain MDH1, stronger effect = lower value 0.985 | S. cerevisiae deletion strains, locus YKR001C, strain vps1, stronger effect = lower value 1 | [8] 1.03 | S. cerevisiae deletion strains, locus YLR058C, strain SHM2, stronger effect = lower value 1.02 | S. cerevisiae deletion strains, locus YLR102C, strain apc9, stronger effect = lower value 1 | [9] 1.06 | S. cerevisiae deletion strains, locus YLR268W, strain sec22, stronger effect = lower value 0.993 | S. cerevisiae deletion strains, locus YLR330W, strain CHS5, stronger effect = lower value 1.02 | S. cerevisiae deletion strains, locus YLR342W, strain FKS1 (second series), stronger effect = lower value 1.02 | S. cerevisiae deletion strains, locus YLR371W, strain rom2, stronger effect = lower value 0.995 | S. cerevisiae deletion strains, locus YLR418C, strain cdc73, stronger effect = lower value 1.08 | S. cerevisiae deletion strains, locus YML016C, strain PPZ1, stronger effect = lower value 1.01 | S. cerevisiae deletion strains, locus YML032C, strain rad52, stronger effect = lower value 1.02 | S. cerevisiae deletion strains, locus YML124C, strain tub3, stronger effect = lower value 1.01 | S. cerevisiae deletion strains, locus YMR078C, strain ctf18, stronger effect = lower value 1 | S. cerevisiae deletion strains, locus YMR223W, strain ubp8, stronger effect = lower value 1.01 | [10] 1.02 | [11] 1.08 | S. cerevisiae deletion strains, locus YNL067W, strain RPL9B, stronger effect = lower value 1.01 | S. cerevisiae deletion strains, locus YNL233W, strain BNI4, stronger effect = lower value 1.02 | S. cerevisiae deletion strains, locus YNL250W, strain rad50, stronger effect = lower value 0.994 | S. cerevisiae deletion strains, locus YNL271C, strain bni1, stronger effect = lower value 0.989 | S. cerevisiae deletion strains, locus YNL298W, strain CLA4, stronger effect = lower value 1.01 | S. cerevisiae deletion strains, locus YNL307C, strain MCK1, stronger effect = lower value 0.993 | S. cerevisiae deletion strains, locus YNR052C, strain pop2, stronger effect = lower value 1 | S. cerevisiae deletion strains, locus YOL012C, strain htz1 1.68 | S. cerevisiae deletion strains, locus YOL147C, strain pex11, stronger effect = lower value 0.999 | S. cerevisiae deletion strains, locus YOR061W, strain CKA2, stronger effect = lower value 1.01 | S. cerevisiae deletion strains, locus YOR069W, strain VPS5, stronger effect = lower value 1.01 | S. cerevisiae deletion strains, locus YOR136W, strain idh2, stronger effect = lower value 1.01 | S. cerevisiae deletion strains, locus YOR144C, strain elg1, stronger effect = lower value 0.994 | S. cerevisiae deletion strains, locus YOR184W, strain ser1, stronger effect = lower value 1.01 | S. cerevisiae deletion strains, locus YOR231W, strain MKK1, stronger effect = lower value 0.884 | S. cerevisiae deletion strains, locus YOR316C, strain cot1, stronger effect = lower value 1.01 | [12] 1.04 | [13] 0.999 | S. cerevisiae deletion strains, locus YPL256C, strain CLN2, stronger effect = lower value 0.838 | S. cerevisiae deletion strains, locus YPR119W, strain clb2, stronger effect = lower value 0.995 | S. cerevisiae deletion strains, locus YPR141C, strain kar3, stronger effect = lower value 0.968 | S. cerevisiae deletion strains, locus YPR163C, strain tif3, stronger effect = lower value 0.998 | S. cerevisiae deletion strains, locus YPR167C, strain met16, stronger effect = lower value 1.02 | S. cerevisiae deletion strains, strain wtn01, stronger effect = lower value 1.01 | [14] 1.01

O=C(COC(=O)c1ccccc1Nc1ccccc1)c1ccc(Cl)cc1
inactive: S. cerevisiae deletion strains, locus YAL013W, strain DEP1, stronger effect = lower value 0.978 | [1] 0.99 | S. cerevisiae deletion strains, locus YCL061C, strain MRC1, stronger effect = lower value 0.993 | [2] 0.986 | [3] 0.9 | [4] 0.993 | S. cerevisiae deletion strains, locus YGR078C, strain PAC10, stronger effect = lower value 0.982 | [5] 0.98 | [6] 1.01 | S. cerevisiae deletion strains, locus YHR087W, strain rtc3, stronger effect = lower value 0.974 | S. cerevisiae deletion strains, locus YJL187C, strain SWE1, stronger effect = lower value 0.997 | [7] 0.98 | S. cerevisiae deletion strains, locus YJR075W, strain HOC1, stronger effect = lower value 1 | S. cerevisiae deletion strains, locus YKL190W, strain CNB1, stronger effect = lower value 0.988 | [8] 0.944 | S. cerevisiae deletion strains, locus YLR058C, strain SHM2 (second series), stronger effect = lower value 0.992 | S. cerevisiae deletion strains, locus YLR085C, strain ARP6, stronger effect = lower value 1.02 | [9] 0.987 | S. cerevisiae deletion strains, locus YML094W, strain GIM5, stronger effect = lower value 0.956 | S. cerevisiae deletion strains, locus YMR219W, strain ESC1, stronger effect = lower value 0.988 | [10] 0.927 | [11] 0.987 | S. cerevisiae deletion strains, locus YNL153C, strain GIM3, stronger effect = lower value 0.993 | S. cerevisiae deletion strains, locus YNL298W, strain CLA4 (second series), stronger effect = lower value 1 | S. cerevisiae deletion strains, locus YNL322C, strain KRE1, stronger effect = lower value 0.966 | S. cerevisiae deletion strains, locus YNR030W, strain Alg12, stronger effect = lower value 0.99 | S. cerevisiae deletion strains, locus YOL006C, strain TOP1, stronger effect = lower value 0.964 | [12] 0.921 | [13] 0.9 | S. cerevisiae deletion strains, locus YPR135W, strain CTF4, stronger effect = lower value 1.01 | [14] 0.985
